Test results reported in PubChem BioAssay AID1159580 (chemical genetic matrix, 2015).
Out of some 5,500 compounds screened, about 2,000 (36%) were called active. Not shown: some 18% with an inconclusive outcome. Rule as the data show it: active = normalized growth mostly below about 0.91 (no sharp cut-off); inconclusive = no clear call, values can overlap the other calls; inactive = mostly above about 0.92. Some of the results follow.

Assay: chemical genetic growth profiling, strain panel (AID 1159580);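 also: tested at 20 µM; growth read once vehicle control cultures reached saturation at 30 °C; 1 = growth at the plate median or of vehicle wells; lower values mean less growth of the strain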
Details: growth OD

Measured: normalized growth

Nc1c2ccccc2nc2ccccc12
active: S. cerevisiae deletion strains, locus YJR075W, strain HOC1, hits give low values 0.646 | S. cerevisiae deletion strains, locus YKL085W, strain MDH1 (second series), hits give low values 0.872 | S. cerevisiae deletion strains, locus YKL085W, strain MDH1, hits give low values 0.872 | S. cerevisiae deletion strains, locus YKL160W, strain elf1, hits give low values 0.562 | S. cerevisiae deletion strains, locus YKL190W, strain CNB1, hits give low values 0.64 | S. cerevisiae deletion strains, locus YKR001C, strain vps1, hits give low values 0.481 | S. cerevisiae deletion strains, locus YKR091W, strain srl3, hits give low values 0.925 | S. cerevisiae deletion strains, locus YLL001W, strain dnm1, hits give low values 0.476 | S. cerevisiae deletion strains, locus YLL026W, hits give low values 0.555 | S. cerevisiae deletion strains, locus YLL041C, strain sdh2, hits give low values 0.784 | S. cerevisiae deletion strains, locus YLR027C, strain aat2, hits give low values 0.453 | S. cerevisiae deletion strains, locus YLR058C, strain SHM2, hits give low values 0.613 | S. cerevisiae deletion strains, locus YLR102C, strain apc9, hits give low values 0.823 | S. cerevisiae deletion strains, locus YLR221C, strain rsa3, hits give low values 0.516 | S. cerevisiae deletion strains, locus YLR258W, strain gsy2, hits give low values 0.53 | S. cerevisiae deletion strains, locus YLR262C, strain YPT6 (second series), hits give low values 0.843 | S. cerevisiae deletion strains, locus YLR268W, strain sec22, hits give low values 0.515 | S. cerevisiae deletion strains, locus YLR320W, strain mms22, hits give low values 0.565 | S. cerevisiae deletion strains, locus YLR330W, strain CHS5, hits give low values 0.886 | S. cerevisiae deletion strains, locus YLR342W, strain FKS1 (second series), hits give low values 0.713 | S. cerevisiae deletion strains, locus YLR342W, strain FKS1, hits give low values 0.792 | S. cerevisiae deletion strains, locus YLR357W, strain rsc2, hits give low values 1.2 [resistant] | S. cerevisiae deletion strains, locus YLR370C, strain arc18, hits give low values 0.7 | S. cerevisiae deletion strains, locus YLR384C, strain iki3, hits give low values 0.853 | S. cerevisiae deletion strains, locus YLR418C, strain cdc73, hits give low values 0.689 | S. cerevisiae deletion strains, locus YML016C, strain PPZ1, hits give low values 0.847 | S. cerevisiae deletion strains, locus YML032C, strain rad52, hits give low values 0.314 | S. cerevisiae deletion strains, locus YML120C, strain ndi1, hits give low values 0.582 | S. cerevisiae deletion strains, locus YML124C, strain tub3, hits give low values 0.743 | S. cerevisiae deletion strains, locus YMR058W, strain fet3, hits give low values 0.639 | S. cerevisiae deletion strains, locus YMR078C, strain ctf18, hits give low values 0.763 | S. cerevisiae deletion strains, locus YMR129W, hits give low values 0.693 | S. cerevisiae deletion strains, locus YMR205C, strain PFK2, hits give low values 0.634 | S. cerevisiae deletion strains, locus YMR223W, strain ubp8, hits give low values 0.557 | S. cerevisiae deletion strains, locus YMR263W, strain SAP30, hits give low values 0.767 | S. cerevisiae deletion strains, locus YNL067W, strain RPL9B, hits give low values 0.606 | S. cerevisiae deletion strains, locus YNL128W, strain TEP1, hits give low values 0.733 | S. cerevisiae deletion strains, locus YNL153C, strain GIM3, hits give low values 0.713 | S. cerevisiae deletion strains, locus YNL183C, strain NPR1, hits give low values 0.771 | S. cerevisiae deletion strains, locus YNL209W, strain ssb2, hits give low values 0.663 | S. cerevisiae deletion strains, locus YNL233W, strain BNI4, hits give low values 0.74 | S. cerevisiae deletion strains, locus YNL248C, strain rpa49, hits give low values 0.445 | S. cerevisiae deletion strains, locus YNL250W, strain rad50, hits give low values 0.78 | S. cerevisiae deletion strains, locus YNL271C, strain bni1, hits give low values 0.87 | S. cerevisiae deletion strains, locus YNL298W, strain CLA4, hits give low values 0.847 | S. cerevisiae deletion strains, locus YNL307C, strain MCK1, hits give low values 0.715 | S. cerevisiae deletion strains, locus YNL322C, strain KRE1, hits give low values 0.698 | S. cerevisiae deletion strains, locus YNR049C, strain mso1, hits give low values 0.672 | S. cerevisiae deletion strains, locus YNR052C, strain pop2, hits give low values 0.778 | S. cerevisiae deletion strains, locus YOL012C, strain htz1 2.35 [resistant] | S. cerevisiae deletion strains, locus YOL147C, strain pex11, hits give low values 0.661 | S. cerevisiae deletion strains, locus YOR001W, strain rrp6, hits give low values 0.309 | S. cerevisiae deletion strains, locus YOR061W, strain CKA2, hits give low values 0.824 | S. cerevisiae deletion strains, locus YOR069W, strain VPS5, hits give low values 0.811 | S. cerevisiae deletion strains, locus YOR070C, strain gyp1, hits give low values 0.625 | S. cerevisiae deletion strains, locus YOR080W, strain dia2, hits give low values 0.783 | S. cerevisiae deletion strains, locus YOR083W, strain WHI5, hits give low values 0.501 | S. cerevisiae deletion strains, locus YOR106W, strain vam3, hits give low values 0.445 | S. cerevisiae deletion strains, locus YOR136W, strain idh2, hits give low values 0.805 | S. cerevisiae deletion strains, locus YOR144C, strain elg1, hits give low values 0.752 | S. cerevisiae deletion strains, locus YOR184W, strain ser1, hits give low values 0.41 | S. cerevisiae deletion strains, locus YOR231W, strain MKK1, hits give low values 0.67 | S. cerevisiae deletion strains, locus YOR265W, strain rbl2, hits give low values 0.706 | S. cerevisiae deletion strains, locus YOR270C, strain vph1, hits give low values 0.599 | S. cerevisiae deletion strains, locus YOR290C, strain snf2, hits give low values 0.371 | S. cerevisiae deletion strains, locus YOR316C, strain cot1, hits give low values 0.808 | S. cerevisiae deletion strains, locus YPL051W, strain arl3, hits give low values 0.696 | S. cerevisiae deletion strains, locus YPL055C, strain LGE1, hits give low values 0.659 | S. cerevisiae deletion strains, locus YPL078C, strain atp4, hits give low values 0.674 | S. cerevisiae deletion strains, locus YPL106C, strain sse1, hits give low values 0.781 | S. cerevisiae deletion strains, locus YPL240C, strain hsp82, hits give low values 0.8 | S. cerevisiae deletion strains, locus YPL241C, strain CIN2, hits give low values 0.837 | S. cerevisiae deletion strains, locus YPL256C, strain CLN2, hits give low values 0.778 | S. cerevisiae deletion strains, locus YPR119W, strain clb2, hits give low values 0.862 | S. cerevisiae deletion strains, locus YPR167C, strain met16, hits give low values 0.758 | S. cerevisiae deletion strains, strain wtn01, hits give low values 0.42 | S. cerevisiae strains, strain wild type, hits give low values 0.601
inactive: S. cerevisiae deletion strains, locus YKL009W, strain mrt4, hits give low values 0.909 | S. cerevisiae deletion strains, locus YKL068W, hits give low values 0.988 | S. cerevisiae deletion strains, locus YKR026C, strain gcn3, hits give low values 0.968 | S. cerevisiae deletion strains, locus YLR039C, strain RIC1, hits give low values 0.99 | S. cerevisiae deletion strains, locus YLR113W, strain HOG1, hits give low values 0.979 | S. cerevisiae deletion strains, locus YLR262C, strain YPT6, hits give low values 0.915 | S. cerevisiae deletion strains, locus YLR371W, strain rom2, hits give low values 0.948 | S. cerevisiae deletion strains, locus YMR125W, strain sto1, hits give low values 0.919 | S. cerevisiae deletion strains, locus YMR231W, strain pep5, hits give low values 0.985 | S. cerevisiae deletion strains, locus YMR307W, strain GAS1, hits give low values 1.13 | S. cerevisiae deletion strains, locus YNL071W, strain lat1, hits give low values 0.977 | S. cerevisiae deletion strains, locus YNL322C, strain KRE1 (second series), hits give low values 0.981 | S. cerevisiae deletion strains, locus YOL006C, strain TOP1, hits give low values 0.67 | S. cerevisiae deletion strains, locus YPR141C, strain kar3, hits give low values 1.02 | S. cerevisiae deletion strains, locus YPR163C, strain tif3, hits give low values 0.974
